The panel holds about 79,000 compounds, 15% with a hit somewhere; the sample as a whole holds those more often. A number with no mark means an inactive call. The source made the active and inactive calls. No stated cut-off is given here; in the data, active means growth inhibition above about 70%; inactive means the rest.
Tests used:
[1] = NCI Yeast Anticancer Drug Screen. Data for the rad50 strain (AID 155);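 further: 0% = growth of vehicle-only cultures of the same strain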; conditions: S. cerevisiae rad50 strain growth inhibition; at 50.0 µM; active compounds read high
How it was run: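 Genetically altered yeast (DNA repair pathway); compound treatment; growth inhibition vs vehicle ctrl.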

[2] = NCI Yeast Anticancer Drug Screen. Data for the mec2-1 strain (AID 157); conditions: S. cerevisiae mec2-1 strain, at 50.0 µM, active compounds read high
How it was run: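 Readout is yeast growth inhibition, normalised to vehicle-treated controls, in the mec2-1 strain exposed to compound.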

[3] = NCI Yeast Anticancer Drug Screen. Data for the sgs1 mgt1 strain (AID 161);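 further: 0% = growth of cultures given vehicle only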; conditions: S. cerevisiae sgs1 mgt1 strain, at 50.0 µM, active compounds read high
How it was run: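 Compounds are added to genetically altered yeast, and growth is compared with cultures given vehicle alone to give percent inhibition.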

[4] = NCI Yeast Anticancer Drug Screen. Data for the cln2 rad14 strain (AID 165);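 further: 0% = growth equal to vehicle treated cultures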; conditions: S. cerevisiae cln2 rad14 strain, at 50.0 µM, active compounds read high
How it was run: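 Relative to vehicle controls, growth inhibition of compound-treated cln2 rad14 yeast was recorded.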

[5] = NCI Yeast Anticancer Drug Screen. Data for the bub3 strain (AID 167); conditions: S. cerevisiae bub3 mutant strain, at 50.0 µM, active compounds read high
How it was run: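 Yeast carrying a defined mutation is treated with each compound, and growth is compared with that of vehicle-exposed cells to give inhibition.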

[6] = NCI Yeast Anticancer Drug Screen. Data for the mlh1 rad18 strain (AID 175); conditions: S. cerevisiae mlh1 rad18 strain growth inhibition; at 50.0 µM; active compounds read high
How it was run: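 Test agents were incubated with a yeast strain of defined genotype (DNA damage repair defect). Inhibition of growth was derived by comparison with vehicle-exposed cultures.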

Row | Compound | growth inhibition [1] [%] | growth inhibition [2] [%] | growth inhibition [3] [%] | growth inhibition [4] | growth inhibition [5] [%] | growth inhibition [6] [%]
1 | O=C(COc1ccc(Cl)c(Cl)c1)Nc1ccc[n+](CC(=O)Nc2ccc(S(=O)(=O)F)cc2)c1 | 32.4 | 41.4 | 32.5 | 96.7% (active) | 45 | 22.1
2 | CC(C)NC(=O)N1C2C3CCC(C)(OC3(C)C)C21 (stereo not drawn) | -16.5 | -21.4 | 3.7 | -9.35% | -14.9 | -12.2
3 | NC(=O)c1cc([N+](=O)[O-])c(N(CCCl)CCCl)c([N+](=O)[O-])c1 | 13.8 | 17.1 | 5.05 | 17.9% | -1.55 | 17.8
4 | O=C1OC(c2ccccc2)(c2ccccc2)C(=O)OC1(c1ccccc1)c1ccccc1 | 16.7 | -14 | 7.7 | 0.4% | 10.4 | 19.2
5 | CNC1(c2ccc(F)cc2)CCCCC1 | -15.8 | -23.1 | -11.5 | 8.05% | -13.8 | -30.8
6 | CC(O)C[As](=O)(O)c1cccc(Cl)c1 (stereo not drawn) | 2.05 | 33.9 | 10.3 | -0.7% | 37.5 | 39.5
7 | S=C(N=Nc1ccccc1)NNc1ccccc1.[Ni] | 12.3 | -15.3 | 2 | 6.25% | 26.8 | 0.5
8 | OCCCNCc1cccnc1 | 9.55 | -3.05 | -0.75 | 29.2% | -3.8 | 25.9
9 | CCCCCCCCCCOP(OCCCCCCCCCC)Oc1ccccc1 | 47.1 | -4.9 | 2.1 | 10.5% | 0.45 | 7.45
10 | Oc1ccccc1/C=N/Sc1ccccc1.Oc1ccccc1/C=N/Sc1ccccc1.[Ni+2] | 3.2 | -0.85 | 30.6 | -6.6% | 12.7 | 36
11 | FC(F)(F)C(OP(OC(C(F)(F)F)C(F)(F)F)OC(C(F)(F)F)C(F)(F)F)C(F)(F)F | 27.4 | 8.95 | 2.6 | 1.55% | -4.9 | 28.1
12 | CCC(N)CBr (stereo not drawn) | -9.65 | 1.7 | -9.5 | -16.9% | 5.3 | 8.9
13 | CCC[CH2][Sn]([CH2]CCC)([O]C(=O)CN)[O]C(=O)CN | 29.9 | 17.9 | 35.4 | 22% | 19.1 | 44.1
14 | CCC1C(=O)OCC1Cc1cncn1C (stereo not drawn) | -11.3 | -8.4 | -17.9 | 0.55% | -9.95 | -17.9
15 | O=[N+]([O-])c1ccc(P(=O)(O)O)cc1 | -7.5 | -27.7 | 0.3 | -22.4% | 2.85 | 10.4
16 | CC(=O)[O-].CC(=O)[O-].O=C(N/N=C/c1cc(Cl)cc(Cl)c1O)c1ccncc1.[Ni+2] | -12.6 | 18.4 | 19.1 | -22.2% | -0.05 | 16.9
17 | C=CCC1(C(=C)C)C(=O)NC(=O)NC1=O | 6.05 | 6.05 | 1.4 | 2.75% | -13.8 | -11.3
18 | CC(=O)OC1CC2(C)C(=CC1C1SCCS1)CCC1C2CCC2(C)C(OC(C)=O)CCC12 (stereo not drawn) | -7.6 | 3.2 | -31.5 | 14.7% | -49.5 | 11.3
19 | CCCCCCCCCCCCCCCC(=O)OCC(C[As](=O)(O)O)OC(=O)CCCCCCCCCCCCCCC (stereo not drawn) | 26.1 | 5.9 | -15.1 | 9.5% | -0.15 | 13.5

Row | Compound | growth inhibition [1] [%] | growth inhibition [2] [%] | growth inhibition [3] [%] | growth inhibition [4] | growth inhibition [5] [%] | growth inhibition [6] [%]
20 | CCOP(=O)(NCc1ccccc1)c1ccc(N)cc1 (stereo not drawn) | 6.05 | -6.45 | 7.65 | 1.95% | -0.5 | 7.15
21 | CCCCCCCCCCOC(=O)c1ccccc1C(=O)OCCCCCCCCCC | -22 | -23.9 | -13.8 | 17.3% | -11.2 | -24.6
22 | Clc1cccc(Cl)c1C(Cl)Cl | -7.45 | -17.2 | -3.15 | -4.4% | -6.65 | -11.2
23 | NS(=O)(=O)c1ccc(N=Nc2ccc([As](=O)(O)O)cc2)cc1 | 43 | 6.6 | 18.6 | 19.2% | 3.45 | 19.9
24 | O=[N+]([O-])c1cc(Br)c(O)c(Br)c1 | 12.2 | 18.8 | 5.15 | -37.4% | 6.75 | 32.3
25 | CN1CCOP(=O)(Oc2ccccc2)N1 (stereo not drawn) | -46 | -17.4 | -26.1 | -64.2% | 4.5 | -16.1
26 | Cc1ccc2c(c1)N(CCCl)c1c(ccc3ccccc13)S2 | -6.55 | -10 | -6.55 | -67.9% | 22.2 | -6.6
27 | O=NN1CCCCCC1C(=O)O (stereo not drawn) | -22.1 | 1 | -20.9 | -24.7% | 2.7 | -0.25
28 | Cc1cc(S(=O)(=O)F)ccc1NC(=O)NCc1ccc([N+](=O)[O-])cc1 | 2.75 | 15.7 | 24.1 | -1.95% | 18.1 | 10.1
29 | O=C1CC=C2C3CC4N(CCC45c4ccccc4N1C25)C/C3=C\CO (stereo not drawn) | 22.8 | -11.7 | -5.3 | 0% | 37 | -38
30 | CC(C)OP(=O)(OCCCO)C(Cl)Cl (stereo not drawn) | 0.35 | 17.1 | 1.1 | 2.55% | 3.75 | 0.75
31 | CC(=O)[C-](Br)C(C)=O.CC(=O)[C-](Br)C(C)=O.CC(=O)[C-](Br)C(C)=O.[Ru+3] | 1.05 | 1 | -15.9 | -15.1% | 17.8 | 14.5
32 | CCCCOCCOC(=O)CCl | 9.1 | -21.1 | 33 | -14.8% | -4.95 | 14.8
33 | Cc1ccc(N=C2OP(=O)(Nc3ccc(C)cc3)Oc3ccccc32)cc1 (stereo not drawn) | -11.3 | -44.8 | -23.6 | 0.3% | -6 | -19.9
34 | CC1(C)C(=O)/C(=N\O)C[C@@]2(C)C1=CC[C@@H]1[C@@H]2CC[C@]2(C)C(=O)/C(=N/O)C[C@@H]12 | 1.55 | -5.25 | -0.05 | -45.1% | -1 | -12.1
35 | O=c1[nH]cnc2c1ncn2-c1ccc(N(CCCl)CCCl)cc1 | 4.3 | 12.7 | 16 | -20.5% | -12.2 | 15.2
36 | CCC1(CCO)C(=O)NC(=O)NC1=O | -1.6 | -48.9 | -0.4 | -12.2% | -14.8 | -2.7
37 | CCOP(=O)(OCC)/C(C#N)=C/c1nccn1C | -15.2 | 0.15 | -13.7 | 34.3% | 24.1 | -34.4
38 | CC(=O)CC(C)=O.CC(=O)CC(C)=O.[Co] | -31.9 | -41 | -8 | -133% | -52.3 | 0.7

From PubChem BioAssay (NCI)
